According to PubChem BioAssay (EPA / NIEHS):
Records with an inconclusive call do not appear. The source made the active and inactive calls. The calls were made as follows, unless noted: active = hit-call score of the fitted dose curve at least 0.9, where 1 is the maximum; inconclusive = response in the unintended direction; inactive = score below 0.9.

Experiments:
[1] = ATG_TCF_b_cat_CIS: Attagene CIS-FACTORIAL HepG2 Assay for human T-Cell-Factor with beta-catenin (TCF/b-cat) (AID 2282965; active = hit-call score of the fitted dose curve at least 0.9, where 1 is the maximum; inactive = score below 0.9); details: HepG2 TCF/beta-catenin cis-reporter transcription, actives raise or lower the signal
Procedure, shortened: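 HepG2 cells transiently transfected with cis-promoter-driven multiplexed reporter units; reporter mRNA measured 24 h after dosing by RT-PCR, FAM labelling, HpaI digestion and capillary electrophoresis. Bidirectional fitting relative to DMSO baseline.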

[2] = ATG_TAL_CIS: Attagene CIS-FACTORIAL HepG2 Assay for human TAL Basal Promoter (AID 2282966; active = hit-call score of the fitted dose curve at least 0.9, where 1 is the maximum; inactive = score below 0.9;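 also: background control endpoint measuring basal TAL promoter reporter mRNA not a specific factor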); details: HepG2 Attagene cis-factorial TAL promoter reporter; actives raise or lower the signal
Procedure, shortened: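 Steps: transfect HepG2 with multiple reporter transcription units; dose 24 h; isolate RNA, reverse-transcribe, PCR-amplify, label with 6-FAM, digest with HpaI; resolve by capillary electrophoresis. Bidirectional fitting against DMSO baseline.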

[3] = ATG_TGFb_CIS: Attagene CIS-FACTORIAL HepG2 Assay for human Transforming Growth Factor (TGF) (AID 2282967; active = hit-call score of the fitted dose curve at least 0.9, where 1 is the maximum; inactive = score below 0.9); details: HepG2 Attagene CIS TGFb reporter, mRNA transcription; actives raise or lower the signal
Procedure, shortened: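 Readout: fluorescently labeled reporter cDNA fragments resolved by capillary electrophoresis after RT-PCR. Transfected HepG2 cells dosed for 24 h; endogenous TF activity at TGFB1-linked cis element; gain or loss fitted relative to DMSO.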

[4] = ATG_VDRE_CIS: Attagene CIS-FACTORIAL HepG2 Assay for human Vitamin D Receptor Element (VDRE) (AID 2282968; active = hit-call score of the fitted dose curve at least 0.9, where 1 is the maximum; inactive = score below 0.9); details: HepG2 VDRE cis-reporter transcription, actives raise or lower the signal
Procedure, shortened: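 Cell-based multiplexed reporter format in human liver HepG2 cells, 24 h post-dose. Fluorescence from capillary electrophoresis of reporter cDNA gives the signal, with DMSO as negative control and baseline.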

[5] = target: Steroid hormone receptor ERR1 (Homo sapiens) (UniProt P11474); assay: ATG_ERRa_TRANS: Attagene TRANS-FACTORIAL HepG2 Assay for human Estrogen-Related Receptor alpha (ERRa) (AID 2282971); details: HepG2 Attagene TRANS reporter, ERRa transactivation
Procedure, shortened: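 Signal gain relative to DMSO for an ERRa-Gal4 chimeric receptor, read as reporter mRNA by RT-PCR/capillary electrophoresis. Human HepG2 liver cells, transient multiplex reporter transfection, 24 h chemical exposure.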

[6] = ATG_M_19_TRANS: Attagene TRANS-FACTORIAL HepG2 Assay for M19 Transcription Factor (Internal Marker) (AID 2282974); details: HepG2 Attagene TRANS-FACTORIAL M19 internal marker reporter
Procedure, shortened: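 Fluorescence of 6-FAM-labelled reporter cDNA fragments, separated by capillary electrophoresis, served as the readout. These derived from HepG2 cells carrying transfected GAL4-UAS reporter units after 24 h dosing, with DMSO as negative control.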

[7] = ATG_GAL4_TRANS: Attagene TRANS-FACTORIAL HepG2 Assay for GAL4 (Internal Marker) (AID 2282976); details: HepG2 Attagene TRANS GAL4 internal marker reporter
Procedure, shortened: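 Liver HepG2 line bearing multiplexed GAL4-UAS reporter constructs; 24 h chemical treatment. Transcripts were quantified as fluorescent fragments on capillary electrophoresis after RT-PCR and HpaI cut, with activity fitted upward from DMSO.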

[8] = target: Estrogen-related receptor gamma (Homo sapiens) (UniProt P62508); assay: ATG_ERRg_TRANS: Attagene TRANS-FACTORIAL HepG2 Assay for human Estrogen-Related Receptor gamma (ERRg) (AID 2282977); details: HepG2 Attagene TRANS reporter, ERRg transactivation;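 also: hits increase reporter signal over DMSO so potencies reflect activators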
Procedure, shortened: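 Transient HepG2 transfectants, 24 h compound exposure, GAL4-UAS reporter mRNA by RT-PCR/6-FAM labelling/capillary electrophoresis; positive direction vs DMSO.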

[9] = target: Glucocorticoid receptor (Homo sapiens) (UniProt P04150); assay: ATG_GR_TRANS: Attagene TRANS-FACTORIAL HepG2 Assay for human Glucocorticoid Receptor (GR) (AID 2282978); details: HepG2 Attagene TRANS GR reporter, mRNA transcription;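 also: activators score as hits since higher reporter transcript over DMSO is fitted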
Procedure, shortened: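 Fluorescent capillary-electrophoresis quantitation of reporter mRNA is the readout, taken 24 h after dosing human HepG2 cells carrying transiently transfected GAL4-UAS reporter units activated by chimeric NR-GAL4 fusions; activity scored as induction over DMSO.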

[10] = target: Bile acid receptor (Homo sapiens) (UniProt Q96RI1); assay: ATG_FXR_TRANS: Attagene TRANS-FACTORIAL HepG2 Assay for Farnesoid X Receptor (FXR) (AID 2282979); details: HepG2 Attagene TRANS FXR-GAL4 reporter transcription;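 also: hits raise reporter mRNA above DMSO so AC50 marks FXR activation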
Procedure, shortened: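 After 24 h chemical treatment of transfected HepG2 cells, GAL4-UAS reporter transcripts driven by an exogenous FXR-GAL4 fusion were measured by RT-PCR and capillary electrophoresis. Increases over DMSO were fitted.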

[11] = target: Oxysterols receptor LXR-alpha (Homo sapiens) (UniProt Q13133); assay: ATG_LXRa_TRANS: Attagene TRANS-FACTORIAL HepG2 Assay for human Liver X Receptor alpha (LXRa) (AID 2282980); details: HepG2 Attagene TRANS reporter, LXRa transactivation
Procedure, shortened: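 In this multiplexed TRANS system, compounds act on HepG2 cells carrying GAL4-UAS reporter units and a receptor-GAL4 fusion for 24 h. Induced reporter RNA is amplified, fluorescently labelled and sized by capillary electrophoresis, with DMSO as baseline.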

[12] = target: Hepatocyte nuclear factor 4-alpha (Homo sapiens) (UniProt P41235); assay: ATG_HNF4a_TRANS: Attagene TRANS-FACTORIAL HepG2 Assay for human Hepatocyte Nuclear Factor 4 alpha (HNF4a) (AID 2282982); details: HepG2 HNF4a transactivation reporter, mRNA readout
Procedure, shortened: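 Gain-of-signal mRNA induction, relative to DMSO vehicle, was read after 24 h compound treatment of HepG2 cells bearing transfected GAL4-UAS reporters. Detection used RT-PCR, 6-FAM primer extension and capillary electrophoresis.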

[13] = ATG_M_32_TRANS: Attagene TRANS-FACTORIAL HepG2 Assay for M32 Transcription Factor (Internal Marker) (AID 2282984); details: HepG2 Attagene TRANS M32 internal marker reporter
Procedure, shortened: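 Capillary electrophoresis of 6-FAM-labelled reporter fragments gives the signal; data fitted for gain over DMSO negative control. Source: HepG2 cells bearing transient multiple reporter transcription units, 24 h exposure.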

[14] = target: Nuclear receptor subfamily 4 group A member 2 (Homo sapiens) (UniProt P43354); assay: ATG_NURR1_TRANS: Attagene TRANS-FACTORIAL HepG2 Assay for human Nuclear Receptor Related Protein 1 (NURR1) (AID 2282985); details: HepG2 Attagene TRANS reporter, mRNA readout
Procedure, shortened: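 HepG2 / transient MRTU transfection / 24 h compound exposure / RT-PCR + CE fluorescence of reporter mRNA / gain-of-signal vs DMSO.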

[15] = target: Transcriptional activator Myb (Homo sapiens) (UniProt P10242); assay: ATG_Myb_CIS: Attagene CIS-FACTORIAL HepG2 Assay for human Myeloblastosis (Myb) Proto-Oncogene Transcription Factor (AID 2282986; active = hit-call score of the fitted dose curve at least 0.9, where 1 is the maximum; inactive = score below 0.9); details: HepG2 Attagene CIS-FACTORIAL Myb reporter transcription; actives raise or lower the signal
Procedure, shortened: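 Reporter transcript levels, quantified by fluorescent RT-PCR and capillary electrophoresis, serve as the read-out. Transfected HepG2 cells carrying cis-promoter reporter units are dosed for 24 hours, and curves are fitted bidirectionally against DMSO controls.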

[16] = target: Estrogen receptor (Homo sapiens) (UniProt P03372); assay: ATG_ERa_TRANS: Attagene TRANS-FACTORIAL HepG2 Assay for human Estrogen Receptor alpha (ERa) (AID 2282970); details: HepG2 Attagene TRANS ERa GAL4 reporter, mRNA
Procedure, shortened: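 Multiplexed cell-based reporter format in HepG2: chimeric ERa-Gal4 protein drives GAL4-UAS reporter transcription. Fluorescent reporter mRNA quantified by capillary electrophoresis 24 hours after dosing; endpoint fitted as signal gain against DMSO.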

[17] = target: Oxysterols receptor LXR-beta (Homo sapiens) (UniProt P55055); assay: ATG_LXRb_TRANS: Attagene TRANS-FACTORIAL HepG2 Assay for human Liver X Receptor beta (LXRb) (AID 2282981); details: HepG2 Attagene TRANS GAL4-LXRb reporter, mRNA
Procedure, shortened: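 Gain-of-signal mRNA reporter endpoint, DMSO as negative control. Transiently transfected HepG2 cells carrying the NR-Gal4 chimera and GAL4-UAS reporter units were treated 24 h; transcripts quantified by RT-PCR and capillary electrophoresis fluorescence.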

[18] = ATG_M_06_TRANS: Attagene TRANS-FACTORIAL HepG2 Assay for M06 Transcription Factor (Internal Marker) (AID 2282983); details: HepG2 Attagene TRANS M06 internal marker reporter
Procedure, shortened: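 Internal-marker background readout from a multiplexed TRANS reporter system in HepG2; 24 h dosing; mRNA induction quantified by RT-PCR plus capillary electrophoresis fluorescence; DMSO as negative control and baseline.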

[19] = target: X-box-binding protein 1 (Homo sapiens) (UniProt P17861); assay: ATG_Xbp1_CIS: Attagene CIS-FACTORIAL HepG2 Assay for human X-box Binding Protein 1 (XBP1) (AID 2282972; active = hit-call score of the fitted dose curve at least 0.9, where 1 is the maximum; inactive = score below 0.9); details: HepG2 XBP1 cis-element reporter, Attagene multiplex; actives raise or lower the signal
Procedure, shortened: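 After a 24-hour chemical exposure of HepG2 cells carrying cis-regulated reporters, reporter mRNA levels are assessed. Quantification uses RT-PCR, 6-FAM labelling and capillary electrophoresis. Gain- or loss-of-signal is fitted against DMSO.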

Measured: AC50

X-box-binding protein 1 (Homo sapiens), sequence (P17861 whole entry, looked up): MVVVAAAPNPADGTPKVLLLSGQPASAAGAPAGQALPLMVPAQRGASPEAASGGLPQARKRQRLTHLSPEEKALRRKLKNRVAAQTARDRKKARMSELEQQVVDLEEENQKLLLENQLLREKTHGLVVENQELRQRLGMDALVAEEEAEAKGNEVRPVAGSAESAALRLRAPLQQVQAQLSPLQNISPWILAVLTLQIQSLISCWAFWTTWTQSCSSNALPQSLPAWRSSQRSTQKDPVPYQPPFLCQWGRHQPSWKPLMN
Oxysterols receptor LXR-alpha (Homo sapiens), sequence (Q13133 whole entry, looked up, the tested form may be a part): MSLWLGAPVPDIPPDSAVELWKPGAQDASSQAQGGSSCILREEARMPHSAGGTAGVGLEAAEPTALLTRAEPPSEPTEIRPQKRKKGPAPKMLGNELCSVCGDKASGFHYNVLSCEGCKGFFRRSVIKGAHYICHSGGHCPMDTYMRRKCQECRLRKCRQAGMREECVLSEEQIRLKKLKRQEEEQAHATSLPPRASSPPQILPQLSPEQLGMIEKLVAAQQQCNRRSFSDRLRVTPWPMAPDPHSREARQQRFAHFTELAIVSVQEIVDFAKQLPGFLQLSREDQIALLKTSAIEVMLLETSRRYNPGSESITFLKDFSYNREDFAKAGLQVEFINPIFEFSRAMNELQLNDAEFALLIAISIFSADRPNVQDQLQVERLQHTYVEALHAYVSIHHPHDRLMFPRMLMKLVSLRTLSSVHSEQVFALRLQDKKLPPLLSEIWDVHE
Oxysterols receptor LXR-beta (Homo sapiens), sequence (P55055 whole entry, looked up, the tested form may be a part): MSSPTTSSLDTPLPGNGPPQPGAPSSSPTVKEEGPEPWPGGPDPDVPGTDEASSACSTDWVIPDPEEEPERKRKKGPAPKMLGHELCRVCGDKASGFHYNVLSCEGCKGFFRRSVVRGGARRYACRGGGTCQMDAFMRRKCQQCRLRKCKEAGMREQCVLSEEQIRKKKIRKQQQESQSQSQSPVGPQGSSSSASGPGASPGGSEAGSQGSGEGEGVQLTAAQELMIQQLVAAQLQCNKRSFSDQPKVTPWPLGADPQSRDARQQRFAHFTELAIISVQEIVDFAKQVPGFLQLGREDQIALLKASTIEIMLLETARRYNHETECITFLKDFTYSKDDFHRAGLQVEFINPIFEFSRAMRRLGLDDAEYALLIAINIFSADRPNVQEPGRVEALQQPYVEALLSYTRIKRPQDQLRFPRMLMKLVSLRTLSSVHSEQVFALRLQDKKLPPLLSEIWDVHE
Steroid hormone receptor ERR1 (Homo sapiens), sequence (P11474 whole entry, looked up, the tested form may be a part): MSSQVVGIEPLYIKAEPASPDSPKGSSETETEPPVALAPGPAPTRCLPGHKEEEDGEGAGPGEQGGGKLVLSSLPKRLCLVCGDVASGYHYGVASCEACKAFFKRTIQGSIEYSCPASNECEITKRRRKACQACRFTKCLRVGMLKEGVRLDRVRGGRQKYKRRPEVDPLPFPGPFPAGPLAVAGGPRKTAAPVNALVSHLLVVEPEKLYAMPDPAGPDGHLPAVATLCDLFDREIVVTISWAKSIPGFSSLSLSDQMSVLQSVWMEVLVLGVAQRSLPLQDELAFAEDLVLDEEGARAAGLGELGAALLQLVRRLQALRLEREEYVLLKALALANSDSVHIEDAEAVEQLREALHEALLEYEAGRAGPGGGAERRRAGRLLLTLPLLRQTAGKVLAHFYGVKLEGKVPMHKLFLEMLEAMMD
Bile acid receptor (Homo sapiens), sequence (Q96RI1 whole entry, looked up, the tested form may be a part): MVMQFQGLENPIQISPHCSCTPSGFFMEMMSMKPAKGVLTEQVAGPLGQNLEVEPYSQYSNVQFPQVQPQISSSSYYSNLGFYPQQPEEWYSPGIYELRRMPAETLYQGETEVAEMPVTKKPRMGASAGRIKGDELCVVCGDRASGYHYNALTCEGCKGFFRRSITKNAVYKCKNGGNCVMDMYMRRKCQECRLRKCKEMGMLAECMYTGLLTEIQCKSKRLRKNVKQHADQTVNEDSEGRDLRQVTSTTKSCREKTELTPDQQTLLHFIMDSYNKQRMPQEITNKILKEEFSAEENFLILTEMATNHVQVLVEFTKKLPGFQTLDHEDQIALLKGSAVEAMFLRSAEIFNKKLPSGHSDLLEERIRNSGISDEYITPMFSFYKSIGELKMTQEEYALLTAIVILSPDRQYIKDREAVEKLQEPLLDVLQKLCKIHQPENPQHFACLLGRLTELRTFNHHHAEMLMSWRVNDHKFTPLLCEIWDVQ
Glucocorticoid receptor (Homo sapiens), sequence (P04150 whole entry, looked up, the tested form may be a part): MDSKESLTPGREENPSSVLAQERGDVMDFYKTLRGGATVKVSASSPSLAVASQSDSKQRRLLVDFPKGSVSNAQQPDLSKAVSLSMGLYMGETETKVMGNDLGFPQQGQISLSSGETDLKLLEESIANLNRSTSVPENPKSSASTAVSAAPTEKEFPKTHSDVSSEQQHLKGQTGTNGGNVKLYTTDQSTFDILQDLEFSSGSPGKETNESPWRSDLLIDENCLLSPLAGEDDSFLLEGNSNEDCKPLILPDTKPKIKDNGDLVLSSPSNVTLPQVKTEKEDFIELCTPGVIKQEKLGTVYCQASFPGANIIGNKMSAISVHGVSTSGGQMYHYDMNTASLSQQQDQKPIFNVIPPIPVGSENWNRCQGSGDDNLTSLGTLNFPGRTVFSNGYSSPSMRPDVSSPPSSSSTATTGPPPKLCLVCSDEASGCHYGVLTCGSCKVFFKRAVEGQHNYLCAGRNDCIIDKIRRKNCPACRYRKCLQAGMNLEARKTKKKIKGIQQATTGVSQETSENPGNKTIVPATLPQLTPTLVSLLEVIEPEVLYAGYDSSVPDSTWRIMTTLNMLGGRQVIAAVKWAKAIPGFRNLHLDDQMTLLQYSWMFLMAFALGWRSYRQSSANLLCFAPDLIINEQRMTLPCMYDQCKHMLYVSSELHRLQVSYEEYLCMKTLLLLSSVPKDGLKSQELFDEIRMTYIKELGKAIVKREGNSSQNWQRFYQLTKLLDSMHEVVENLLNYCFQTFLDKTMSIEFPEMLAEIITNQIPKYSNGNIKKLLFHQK
Transcriptional activator Myb (Homo sapiens), sequence (P10242 whole entry, looked up): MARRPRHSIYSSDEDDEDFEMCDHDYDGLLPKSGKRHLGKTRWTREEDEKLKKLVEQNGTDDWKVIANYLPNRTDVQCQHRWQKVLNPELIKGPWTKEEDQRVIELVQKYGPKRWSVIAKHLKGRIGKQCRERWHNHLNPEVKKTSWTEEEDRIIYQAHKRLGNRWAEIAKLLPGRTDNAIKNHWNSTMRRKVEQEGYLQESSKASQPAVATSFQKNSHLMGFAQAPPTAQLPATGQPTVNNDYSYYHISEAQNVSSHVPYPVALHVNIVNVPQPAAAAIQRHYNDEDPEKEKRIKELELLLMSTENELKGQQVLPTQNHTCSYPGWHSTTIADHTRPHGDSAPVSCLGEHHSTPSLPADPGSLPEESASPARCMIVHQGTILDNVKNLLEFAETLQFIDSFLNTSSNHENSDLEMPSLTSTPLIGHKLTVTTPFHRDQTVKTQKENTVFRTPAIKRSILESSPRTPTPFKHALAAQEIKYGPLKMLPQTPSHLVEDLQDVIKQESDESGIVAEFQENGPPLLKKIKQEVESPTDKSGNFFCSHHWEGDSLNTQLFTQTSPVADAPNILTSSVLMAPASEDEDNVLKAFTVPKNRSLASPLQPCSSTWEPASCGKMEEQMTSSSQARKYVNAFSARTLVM
Hepatocyte nuclear factor 4-alpha (Homo sapiens), sequence (P41235 whole entry, looked up, the tested form may be a part): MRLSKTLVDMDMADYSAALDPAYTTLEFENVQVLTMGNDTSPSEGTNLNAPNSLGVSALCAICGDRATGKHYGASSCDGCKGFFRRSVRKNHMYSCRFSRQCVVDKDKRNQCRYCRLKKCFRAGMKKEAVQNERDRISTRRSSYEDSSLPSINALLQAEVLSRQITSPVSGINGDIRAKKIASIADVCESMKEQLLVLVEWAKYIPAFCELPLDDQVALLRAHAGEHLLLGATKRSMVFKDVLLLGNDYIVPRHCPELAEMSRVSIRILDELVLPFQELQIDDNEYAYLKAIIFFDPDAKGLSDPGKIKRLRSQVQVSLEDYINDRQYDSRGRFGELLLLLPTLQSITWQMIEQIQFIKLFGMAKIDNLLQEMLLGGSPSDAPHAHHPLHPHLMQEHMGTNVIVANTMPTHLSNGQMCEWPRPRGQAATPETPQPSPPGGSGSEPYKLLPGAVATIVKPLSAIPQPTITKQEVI
Estrogen receptor (Homo sapiens), sequence (P03372 whole entry, looked up, the tested form may be a part): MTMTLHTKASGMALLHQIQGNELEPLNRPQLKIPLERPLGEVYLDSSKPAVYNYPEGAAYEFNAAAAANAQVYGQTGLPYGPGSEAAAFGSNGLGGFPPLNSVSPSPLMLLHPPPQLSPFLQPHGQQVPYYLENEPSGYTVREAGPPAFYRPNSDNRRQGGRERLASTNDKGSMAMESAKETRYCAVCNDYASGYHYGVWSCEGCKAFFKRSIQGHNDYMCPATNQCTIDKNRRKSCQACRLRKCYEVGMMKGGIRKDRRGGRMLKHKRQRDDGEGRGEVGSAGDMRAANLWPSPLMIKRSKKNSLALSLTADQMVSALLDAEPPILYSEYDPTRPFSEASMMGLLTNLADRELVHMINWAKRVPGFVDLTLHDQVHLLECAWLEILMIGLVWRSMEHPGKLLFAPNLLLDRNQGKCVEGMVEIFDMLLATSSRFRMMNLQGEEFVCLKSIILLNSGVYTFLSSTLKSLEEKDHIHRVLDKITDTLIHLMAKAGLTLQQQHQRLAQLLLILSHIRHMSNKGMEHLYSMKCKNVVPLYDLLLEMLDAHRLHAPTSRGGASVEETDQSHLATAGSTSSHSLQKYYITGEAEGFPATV

CCOC(=O)C1=NN(c2ccc(Cl)cc2Cl)C(C)(C(=O)OCC)C1 (stereo not given)
active: [14] 168 µM
inactive: [1] | [2] | [3] | [4] | [5] | [6] | [7] | [8] | [9] | [10] | [11] | [12] | [13] | [15]

CCCCCCCC(=O)OCC(COC(=O)CCCCCCC)OC(=O)CCCCCCC
inactive: [1] | [2] | [3] | [4] | [16] | [6] | [7] | [9] | [10] | [11] | [17] | [18] | [15]

C1CCSC1
inactive: [1] | [2] | [3] | [4] | [5] | [19] | [10] | [11] | [17] | [12] | [18] | [15]

CCCCCC[C@@H](O)C/C=C\CCCCCCCC(=O)OCC(O)CO (stereo not given in full)
active: [2] 164 µM | [19] 175 µM | [15] 145 µM
inactive: [1] | [3] | [4] | [6] | [7] | [9] | [12] | [13]

CCCCCCCCC(CO)CCCCCC (stereo not given)
inactive: [1] | [2] | [3] | [4] | [16] | [19] | [9] | [11] | [17] | [18] | [13] | [15]

O=C(O)CC(C(=O)O)S(=O)(=O)O (stereo not given)
inactive: [1] | [2] | [3] | [4] | [19] | [6] | [7] | [8] | [13]

C/C=C/C=C/CCCCCCCO
inactive: [1] | [2] | [3] | [19] | [6] | [9] | [10] | [11]
active: [4] 22.7 µM | [13] 100 µM

CC(=O)CC(=O)Nc1ccccc1C
inactive: [1] | [2] | [3] | [4] | [5] | [19] | [12] | [18]
